IMPase inh: IMPase inhibition in cells; P97697; CHO-M1 cells, IP1 accumulation, HTRF TR-FRET ratio; inhibition (IP1 accumulation), % at 46.1 µM; 120,000 tested, under 10 active; AID 901; active = well fitted curve in the direction sought with a large enough effect in the signal ratio, not every such curve was filed as active; inconclusive = small, poorly fitted or top-dose-only effect, or a change in a side signal; inactive = no such curve, though single readings can be large or run the other way; the % refers to the signal ratio;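 note: cells stimulated with carbachol in lithium chloride buffer; plate controls were DMSO basal wells for no effect and reference inhibitor wells for full effect; higher means more IMPase inhibition seen as more IP1 and lower FRET ratio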
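Measured: the HTRF emission ratio (665/620 nm) plus the 620 nm donor channel, each fitted to the Hill equation to give AC50. Cells were CHO-M1 given compounds up to 46 uM and a 30 min carbachol stimulation at 37C.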
HTT aggregate: mutant huntingtin aggregation inhibition | PC12 HttQ103-GFP aggregates, Acumen cytometry, 40 h | Potency, µM (series often up to 46.1 µM), for inactives: at the top dose activity change, negative = inhibition, actives largely listed as inhibitors | actives 1.1% (n = 220,000) | AID 1688; note: potency is the fitted concentration of half-maximal effect; % is set by controls: 0 for no effect and ±100 for the full control effect; nearly all actives have a fitted effect of over 60% in size
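Inducible Q103 Huntingtin exon 1–GFP PC12 line, 1500 cells/well in phenol red free DMEM with 5% equine and 5% calf serum. Tebufenozide 100 nM induced expression; compounds titrated; aggregates quantified by cytometry.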
HTT cytoprotect: protects HTT-Q103 PC12 cells, measured by ATP | Potency, µM (titrated, usually from 56.4 µM), for the others: cytoprotection (ATP increase), actives largely listed as activators | PC12 HTT-Q103 induced, cytoprotection, ATP luminescence, 40 h | actives 0.14% (n = 230,000); note: potency is the fitted concentration of half-maximal effect; % of control where 0% means no effect; nearly all actives have a fitted effect of over 45% in size
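Cells were plated at 1500 per well in phenol red-free DMEM with 5% equine and 5% calf serum. Tebufenozide (100 nM final) and compounds were added, then ATPlite reagent, and luminescence was read.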
NPSR antagonist: antagonists of human neuropeptide S receptor cAMP signaling; AID 1461; CHO-NPSR cells, cAMP TR-FRET, antagonist mode; Potency, µM (titrated, usually from 38.3 µM), inactives show top-dose activity change, negative = inhibition, hits mostly inhibitors; Q6W5P4; actives 1% (n = 220,000); note: potency is the fitted concentration of half-maximal effect; % is set by controls: 0 for no effect and ±100 for the full control effect; nearly all actives have a fitted effect of over 50% in size
Target sequence (Q6W5P4 whole entry, looked up): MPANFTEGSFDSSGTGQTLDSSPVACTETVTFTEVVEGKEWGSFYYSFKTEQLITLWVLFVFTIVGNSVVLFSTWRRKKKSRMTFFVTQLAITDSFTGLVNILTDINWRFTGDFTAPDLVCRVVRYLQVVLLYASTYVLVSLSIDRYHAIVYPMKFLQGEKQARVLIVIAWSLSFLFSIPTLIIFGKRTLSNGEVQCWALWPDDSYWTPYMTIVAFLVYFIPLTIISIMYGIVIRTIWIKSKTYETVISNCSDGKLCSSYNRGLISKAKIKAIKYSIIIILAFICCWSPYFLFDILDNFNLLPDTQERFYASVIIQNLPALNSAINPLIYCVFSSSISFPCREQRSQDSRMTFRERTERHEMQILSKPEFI
LMNA splice mod: modulators of lamin A splicing | Potency, µM (titrated, usually from 46.1 µM), inactives show at the highest dose ratio change, negative = inhibition, hits mostly inhibitors | HeLa LMNA splicing GFP/RFP minigene ratio, 48 h | actives 0.01% (n = 200,000) | AID 1487; active = well fitted inhibition curve with a large enough effect in the signal ratio, with a control signal flat, not every such curve was filed as active; inconclusive = small, poorly fitted or top-dose-only effect, or effect the other way, or a change in a side signal; the % refers to the signal ratio; note: potency is the fitted concentration of half-maximal effect; % is set by controls: 0 for no effect and ±100 for the full control effect
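Read-out is the ratio of GFP to DsRed2 object intensity, acquired by 488 nm laser-scanning cytometry on HeLa lamin A-EGFP minigene reporter cells. Compound incubation 48 hrs at 37 °C in Opti-MEM with 2% FBS; DMSO 0.5% final.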
IMPase Li cell: IMPase inhibition in cells with lithium potentiation; Potency, µM (highest dose often 59.4 µM), without a hit: at the top dose activity, negative = IMPase inhibition, actives largely listed as inhibitors; AID 1457; actives 0.35% (n = 210,000); CHO-M1 cells, IP1 TR-FRET (IP-One), carbachol + lithium;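 note: IP1 builds up when IMPase is blocked and the TR-FRET signal falls; potency is the fitted concentration of half-maximal effect; plate controls were basal vehicle for no effect and high inhibitor control for full effect; nearly all actives have a fitted effect of over 50% in size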
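Test compounds were applied to CHO-M1 cells previously cultured for 16–30 h at 2000 per well. A small lithium amount accompanied them; after 30 min at 37C, IP1 was quantified by TR-FRET.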
* marks the source's active call; other numbers are inactive results; [ ] = dose if it differs, or a comment. Sampled rows, rich in hits. Any-hit rate of the full collection: about 1.6%. Unless noted, calls come from the whole dose curve; as a rule, active = well fitted curve in the direction sought with a large enough effect; inconclusive = small, poorly fitted or top-dose-only effect, or another doubt; inactive = no such curve, though single readings can be large; an effect the other way counts as inactive or inconclusive.

How did O=C(Nc1ccc(N2CCCC2)c(Cl)c1)c1ccco1 do in these assays?
IMPase inh: 13; HTT aggregate: -11%; HTT cytoprotect: -95%; NPSR antagonist: -24%[46.1 µM]; LMNA splice mod: inconclusive; IMPase Li cell: 0%[38.3 µM]

How did CCOC(=O)CSc1nc2c(sc3cccc(F)c32)c(=O)n1Cc1ccc(OC)cc1 do in these assays?
LMNA splice mod: 16%[46 µM]

Results for CCc1ccccc1NC(=O)c1nnn(CC(=O)Nc2cccc(C)c2C)c1N ?
IMPase inh: inconclusive; HTT aggregate: 4%; HTT cytoprotect: -50%; NPSR antagonist: inconclusive; LMNA splice mod: -7%; IMPase Li cell: 10µM*

Results for COc1ccc(NC(=O)Nc2nc(C)cc(C)n2)c(OC)c1 ?
HTT aggregate: 28µM*; NPSR antagonist: 7%

What do the screens show for `C/C(=N\NC(=O)c1cc(-c2cccs2)nc2ccccc12)c1ccccn1`?
HTT aggregate: 0.89µM*; HTT cytoprotect: -131%; NPSR antagonist: -32%; LMNA splice mod: inconclusive; IMPase Li cell: 6%

Results for Cc1cc(C)c(S(=O)(=O)n2ccc3ccccc32)c(C)c1 ?
IMPase inh: 13; HTT aggregate: 10µM*; HTT cytoprotect: -78%; NPSR antagonist: inconclusive; LMNA splice mod: 3%; IMPase Li cell: 19%[38.3 µM]

How did CCC(=O)NC(=S)Nc1ccc(-c2nc3ccccc3s2)cc1 do in these assays?
IMPase inh: 2; HTT aggregate: -3%; HTT cytoprotect: -16%[10 µM]; NPSR antagonist: -4%[46.1 µM]; LMNA splice mod: 5%; IMPase Li cell: 11µM*

How did CCOC(=O)c1nnc(-c2ccc(C)cc2)nc1Oc1ccc(Cl)cc1Cl do in these assays?
IMPase inh: 7; HTT aggregate: -3%; HTT cytoprotect: -33%; NPSR antagonist: inconclusive; LMNA splice mod: 9%; IMPase Li cell: -7%[38.3 µM]

What do the screens show for `Cc1noc(C)c1-c1ccc2ncnc(N(C)C)c2c1`?
HTT cytoprotect: -68%; LMNA splice mod: inconclusive; IMPase Li cell: 13%

What do the screens show for `Cc1cc(C(=O)Nn2c(-c3ccc(Br)cc3)nc3ccccc3c2=O)ccc1[N+](=O)[O-]`?
HTT aggregate: 35µM*; HTT cytoprotect: 8%[10 µM]; NPSR antagonist: -35%; LMNA splice mod: inconclusive; IMPase Li cell: 10%

Results for CC(=O)[C@H]([C@@H](c1ccccc1)N1CCOCC1)N1CCOCC1 ?
HTT cytoprotect: 3%[10 µM]

What do the screens show for `COc1ccc2cc3c(N)nn(C(=O)c4cccc(F)c4)c3nc2c1`?
HTT aggregate: 1µM*; HTT cytoprotect: -22%[10 µM]; NPSR antagonist: 6%

Results for CCN(CCCNC(=O)C1c2ccccc2C(=O)N(CCOC)C1c1ccc(F)cc1)Cc1ccccc1 (stereo not given) ?
HTT aggregate: 0%; HTT cytoprotect: -21%; NPSR antagonist: 10µM*; LMNA splice mod: 2%[9.22 µM]; IMPase Li cell: 6%

What do the screens show for `O=C(CCl)N(c1ccc(Cl)cc1)c1c[nH]c2ccccc12`?
IMPase inh: -7; HTT aggregate: inconclusive; HTT cytoprotect: -115%; NPSR antagonist: 7.9µM*; LMNA splice mod: inconclusive; IMPase Li cell: 40%[38.3 µM]

What do the screens show for `CS(=O)(=O)N1CCN(c2ccccc2NC(=O)c2ccc(-c3ccc(Cl)cc3Cl)o2)CC1`?
IMPase inh: 1; HTT aggregate: 11%; HTT cytoprotect: 3%[10 µM]; NPSR antagonist: 3.2µM*; LMNA splice mod: 20%; IMPase Li cell: 10%[38.3 µM]

Results for CC1=NOC(=O)/C1=C\c1ccc(-c2ccccc2Br)o1 ?
HTT aggregate: -3%; HTT cytoprotect: -39%; NPSR antagonist: 10µM*; IMPase Li cell: 7.1µM*
